Source: PubChem BioAssay (National Center for Advancing Translational Sciences (NCATS))
DT40 TDP1 no CPT = qHTS for Inhibitors of human tyrosyl-DNA phosphodiesterase 1 (TDP1): qHTS in cells in absence of CPT; DT40 Tdp1-/- hTDP1 cells, no CPT, ATP luminescence, 48 h; Potency, µM (series often up to 46.2 µM), for the others: top-dose activity change, negative = growth inhibition, hits mostly inhibitors; hit rate 15% among 420,000; further: on the % scale 0 is the no-effect control and ±100 the full control effect; nearly all actives have a fitted effect of over 55% in size
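Camptothecin absent (DMSO only). Human TDP1-complemented DT40 knockout cells, 400 cells/well, 37 °C for minimum 48 hr; ATP measured via CellTiter-Glo, 30 min dark incubation, luminescence.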
DT40 TDP1 CPT = DT40-hTDP1 cell growth loss with CPT | chicken DT40 Tdp1-/-;hTDP1 cells + 20 nM CPT, ATP luminescence, 48 h | Potency, µM (top dose mostly 46.2 µM), for inactives: at the top dose activity change, negative = growth inhibition, usual class: inhibitors | hit rate 12% among 420,000; further: on the % scale 0 is the no-effect control and ±100 the full control effect; nearly all actives have a fitted effect of over 55% in size
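Cell growth measured by CellTiter-Glo luminescence after a minimum 48 h, 37 C compound exposure with 20 nM CPT in Tdp1-knockout DT40 cells stably expressing hTDP1, seeded 400/well; qHTS titration format.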
HepG2 viability = kills HepG2 cells in TGF-b inhibitor counter-screen | HepG2 CAGA-GFP viability, ATP luminescence, 18 h | Potency, µM (highest dose often 46.1 µM), for inactives: at the top dose activity change, negative = cytotoxicity, usual class: cytotoxic | hit rate 0.76% among 410,000
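CellTiter-Glo luminescence gave cytotoxicity after 18 hours at 37 degrees C. The cells were HepG2 CAGA-GFP in 1% FBS DMEM, stimulated with 500 pg/mL TGF-beta after compound addition. %Activity was normalised to no-cell wells (complete cell-killing) and DMSO (no toxicity), and curves were fitted and classified.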
HT1080 IDH1KD tx = toxicity to HT-1080 IDH1 knockdown cells (counter line) | HT-1080 IDH1 knockdown viability, ATP luminescence, 48 h | Potency, µM (highest dose often 46.1 µM), for inactives: at the top dose activity, negative = toxicity, hits mostly cytotoxic | hit rate 2% among 360,000 | AID 686971;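 further: 0% = DMSO wells and -100% = cell-free medium wells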
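Knockdown cells (IDH1KD HT-1080) received compounds 2 h after plating at 750 cells/well and were kept 48 h at 37 °C in 5% FBS RPMI. A CellTiter-Glo luminescence read gave % activity for curve fitting.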
HT1080NT lethal = kills 2HG-producing HT-1080-NT fibrosarcoma cells | hit rate 1.6% among 360,000 | Potency, µM (titrated, usually from 46.1 µM), for inactives: top-dose activity, negative = less viability, hits mostly cytotoxic | AID 686970 | HT-1080-NT fibrosarcoma viability, CellTiter-Glo ATP luminescence, 48 h;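 further: NT is the 2HG producing partner of a matched IDH1 knockdown line; 0% = DMSO-treated cells and -100% = media-only wells without cells; nearly all actives have a fitted effect of over 55% in size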
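Fibrosarcoma NT cells, 750 per well in 5% FBS RPMI, were exposed to compound for 48 hours. Viability: CellTiter-Glo luminescence.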
TGFb SMAD3 inh = inhibitors of TGF-b signaling; HepG2 CAGA-GFP TGF-b/SMAD3 reporter, GFP fluorescence, 18 h; TGF-beta stimulated, 500 pg/mL final; Potency, µM (top dose mostly 46.1 µM), for inactives: at the top dose activity, negative = inhibition, hits mostly inhibitors; hit rate 1.2% among 410,000; AID 588855; further: on the % scale 0 is the no-effect control and ±100 the full control effect; nearly all actives have a fitted effect of over 65% in size
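HEPG2 CAGA-GFP reporter cells (1000/well, DMEM with 1% FBS) received compounds, then recombinant TGF-beta at 500 pg/mL final for 18 hours at 37 degrees C. Per-cell GFP summed per well was normalised to unstimulated and stimulated DMSO controls before curve fitting.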
Starred values were filed as active, the others as inactive. An excerpt weighted towards active compounds, which were near 17% of everything screened. The call rests on the fitted dose curve; in most records, active means well fitted curve in the direction sought with a large enough effect; inconclusive means small, poorly fitted or top-dose-only effect, or another doubt; inactive means no such curve, though single readings can be large; an effect the other way counts as inactive or inconclusive. Potency means the concentration at half of the fitted maximal effect.

For O=C(COc1ccc(Cl)cc1)NN=C1CCCCCCC1 the results were DT40 TDP1 no CPT -7%, DT40 TDP1 CPT 16%, HepG2 viability -7%, HT1080 IDH1KD tx 0%, HT1080NT lethal 5% and TGFb SMAD3 inh 11%.
Cc1ccccc1NS(=O)(=O)c1ccc(C(=O)N2CCC2)cc1 was read as DT40 TDP1 no CPT inconclusive, DT40 TDP1 CPT -23%, HepG2 viability -37%, HT1080 IDH1KD tx -6%, HT1080NT lethal -3% and TGFb SMAD3 inh -10%.
Screening CCc1ccc(N2CCN(C(=O)c3ccc(OC)c(OC)c3)CC2)cc1 returned DT40 TDP1 no CPT 13µM*, DT40 TDP1 CPT inconclusive, HepG2 viability -20%, HT1080 IDH1KD tx -3%, HT1080NT lethal 9% and TGFb SMAD3 inh inconclusive.
`COc1cc(C)c(CN2CCC3(CCC(CNC(=O)c4ccnn4C)O3)CC2)cc1C` (centres undefined) gave DT40 TDP1 no CPT -28% and DT40 TDP1 CPT 16µM*.
CC(=O)N1CCC(C(=O)Nc2cc(S(=O)(=O)N3CCCCC3)ccc2C)CC1 was read as DT40 TDP1 no CPT -16%, DT40 TDP1 CPT 0%, HepG2 viability -6%, HT1080 IDH1KD tx -27%, HT1080NT lethal -2% and TGFb SMAD3 inh 4%.
Screening Cc1c(NC2(C#N)CCCC2)c(=O)n(-c2ccccc2)n1C returned DT40 TDP1 no CPT -11%, DT40 TDP1 CPT -11%, HepG2 viability -2%, HT1080 IDH1KD tx 3%, HT1080NT lethal 5% and TGFb SMAD3 inh 0%.
Screening C[N+]1(CC(=O)Nc2ccccc2Cl)CCN(C(=O)c2cccs2)CC1 returned DT40 TDP1 no CPT -13%, DT40 TDP1 CPT 2%, HepG2 viability -1%, HT1080 IDH1KD tx 12%, HT1080NT lethal 6% and TGFb SMAD3 inh -7%.
Screening COc1ccc(-c2oc3ncn4nc(COc5ccc(Cl)cc5)nc4c3c2-c2ccc(OC)cc2)cc1 returned DT40 TDP1 no CPT -27%, DT40 TDP1 CPT -25%, HepG2 viability 2% and TGFb SMAD3 inh 8%.
Screening CN(C)S(=O)(=O)c1ccc(NC(=O)COc2cccc3c2OC(C)(C)C3)cc1 returned DT40 TDP1 no CPT inconclusive, DT40 TDP1 CPT 21µM*, HepG2 viability -3%, HT1080 IDH1KD tx -2%, HT1080NT lethal 2% and TGFb SMAD3 inh 1%.
`CCC(Sc1nc2ccncc2[nH]1)C(=O)Nc1cc(Cl)ccc1C` (centres undefined) gave DT40 TDP1 no CPT 18µM*, DT40 TDP1 CPT 29µM*, HepG2 viability -22%, HT1080 IDH1KD tx -3%, HT1080NT lethal 19% and TGFb SMAD3 inh inconclusive.
`CC(C)NC(=O)c1ccc(COc2cccc3ccccc23)o1` gave DT40 TDP1 no CPT 18µM*, DT40 TDP1 CPT inconclusive, HepG2 viability -34%, HT1080 IDH1KD tx -15%, HT1080NT lethal -6% and TGFb SMAD3 inh 0%.
`CCc1cc(C(=O)Nc2cc(S(=O)(=O)N3CCCCC3)ccc2N2CCN(C)CC2)sc1C` gave DT40 TDP1 no CPT 4.1µM*, DT40 TDP1 CPT 4.6µM*, HepG2 viability -71%, HT1080 IDH1KD tx inconclusive, HT1080NT lethal inconclusive and TGFb SMAD3 inh inconclusive.
For Cc1ccc2c(c1)C1CN(C)CCC1N2S(=O)(=O)c1cccc(C(F)(F)F)c1 (centres undefined) the results were DT40 TDP1 no CPT inconclusive, DT40 TDP1 CPT inconclusive, HepG2 viability -13%, HT1080 IDH1KD tx -9%, HT1080NT lethal -22% and TGFb SMAD3 inh -10%.
For CCC(=O)Nc1c(C)nn(-c2ccc(C)c(C)c2)c1C the results were DT40 TDP1 no CPT -4%, DT40 TDP1 CPT -5%, HepG2 viability -50%, HT1080 IDH1KD tx 4%, HT1080NT lethal 9% and TGFb SMAD3 inh -11%.
For CCN(C(=O)c1cc2c(=O)oc3ccc(C)cc3c2s1)c1ccccc1F the results were DT40 TDP1 no CPT 21µM*, DT40 TDP1 CPT inconclusive, HepG2 viability -19% and TGFb SMAD3 inh -6%.
Screening CC(=O)c1ccc(N2CCN(C(=O)CCCc3nc4ccccc4s3)CC2)cc1 returned DT40 TDP1 no CPT 10µM*, DT40 TDP1 CPT 12µM*, HepG2 viability -45%, HT1080 IDH1KD tx -4%, HT1080NT lethal -13% and TGFb SMAD3 inh -26%.
For COc1ccc(CN(C)C(=O)Cn2cnc(C(=O)Nc3ccc(C)c(C)c3)n2)cc1OC the results were DT40 TDP1 no CPT inconclusive, DT40 TDP1 CPT 18µM*, HepG2 viability -31%, HT1080 IDH1KD tx 2%, HT1080NT lethal 3% and TGFb SMAD3 inh 1%.
`COCc1nnc(NC(C)=O)s1` gave DT40 TDP1 no CPT -14%, DT40 TDP1 CPT 3%, HepG2 viability 15%, HT1080 IDH1KD tx 0%, HT1080NT lethal 0% and TGFb SMAD3 inh 17%.
For O=C(NC1CCCC1)c1cc(-c2ccc(Cl)cc2)on1 the results were DT40 TDP1 no CPT -26%, DT40 TDP1 CPT -4%, HepG2 viability 7%, HT1080 IDH1KD tx 11%, HT1080NT lethal 15% and TGFb SMAD3 inh 11%.
For CN(C)CCNS(=O)(=O)c1ccc(N2CCc3ccccc32)c([N+](=O)[O-])c1 the results were DT40 TDP1 no CPT 26µM*, DT40 TDP1 CPT 16µM*, HepG2 viability -9%, HT1080 IDH1KD tx inconclusive, HT1080NT lethal inconclusive and TGFb SMAD3 inh -10%.
Screening CCc1nnc(NC(=O)CSc2nc3ccc(OC)cc3[nH]2)s1 returned DT40 TDP1 no CPT -7%, DT40 TDP1 CPT 2%, HepG2 viability -9%, HT1080 IDH1KD tx 13%, HT1080NT lethal 10% and TGFb SMAD3 inh -2%.
Screening CCN(CC)CCN(C(=O)CCS(=O)(=O)c1ccccc1)c1nc2c(C)cc(C)cc2s1 returned DT40 TDP1 no CPT 7.3µM*, DT40 TDP1 CPT 16µM*, HepG2 viability -56%, HT1080 IDH1KD tx 0%, HT1080NT lethal -1% and TGFb SMAD3 inh inconclusive.
COc1cc(NC(=O)Cn2cnc(C(=O)Nc3ccc(C)c(C)c3)n2)cc(OC)c1OC was read as DT40 TDP1 no CPT -13%, DT40 TDP1 CPT -13%, HepG2 viability 0%, HT1080 IDH1KD tx -1%, HT1080NT lethal 4% and TGFb SMAD3 inh -19%.
